Data reported in PubChem BioAssay (NCI).
This is part of a sample that, as a whole, favours compounds with a hit. Of some 83,000 tested, about 20% had one in any assay.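 Cells were grown in 96-well plates and exposed to the test compound at a single concentration for 48 hours; results are reported as percent growth, with values below 10 considered active.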 Calls of active or inactive are those of the source.

These molecules were tested on HL-60(TB) leukemia (assay: NCI-60 one-dose screen, 48 h (100 = growth as untreated, 0 = no growth, -100 = all killed)). Conditions: 10 µM unless noted.

SMILES	growth
C/C(=N/N=C(N)N)c1ccc(N)cc1	60.1% (inactive)
COC(=O)Nc1cccc(Cl)c1OC	103% (inactive)
NC(=Nc1nc(-c2ccccn2)cc2ccccc12)c1ccccn1	-30.6% (active)
COc1cc(Cn2ccc3c2-c2oncc2CC3)cc(OC)c1	16.6% (inactive)
C[C@H]1Oc2cc(cnc2N)-c2c(nn(C)c2C#N)CN(C)C(=O)c2ccc(F)cc21	77% (inactive)
Nc1cc(N)c(N=Nc2ccc(S(=O)(=O)O)cc2)cc1N=Nc1ccc(-c2ccc(N=Nc3ccc(O)c(C(=O)O)c3)cc2)cc1	111% (inactive)
O=C(Nc1ccc(Cl)c([N+](=O)[O-])c1)Nc1nc2ccccc2s1	91.3% (inactive)
c1ccc(CCSc2ncnc3nc[nH]c23)cc1	74.7% (inactive)
Nc1ccc(F)cc1F	97.9% (inactive)
Cc1ccccc1N1C(=O)c2cc(S(N)(=O)=O)c(Cl)cc2NC1C (centres undefined)	87.9% (inactive)
COc1cc2c(cc1OC)CC[N+](CCC[N+](C)(C)C)=C2	90.1% (inactive)
CCCCCC1CCCCN1C(=O)OCCCC (centres undefined)	102% (inactive)
O=C(Nc1ccc(Cl)cc1F)c1cc(I)ccc1O	19.9% (inactive)
C=C(C)[C@@H]1CC[C@]2(C(=O)N3CCNCC3)CC[C@]3(C)[C@H](CC[C@@H]4[C@@]5(C)C/C(=C/c6ccncc6)C(=O)C(C)(C)[C@@H]5CC[C@]43C)[C@@H]12	99.7% (inactive)
C=C1CC[C@@H]2[C@](C)(COC(C)=O)[C@H](OC(C)=O)CC[C@@]2(C)[C@@H]1CC(Nc1ccc(S(=O)(=O)Nc2nccc(C)n2)cc1)C1=CCOC1=O (some centres undefined)	-17.3% (active)
COc1cc(-c2cc(-c3nc4cc(Cl)c(Cl)cc4[nH]3)[nH]n2)cc(OC)c1OC	14.2% (inactive)
CC1Cc2c(Cl)ncnc2N(C)c2ccc(O)cc21 (centres undefined)	91.4% (inactive)
O=C1c2cc3c(cc2-c2c1c1ccc(F)cc1c(=O)n2CCCN1CCOCC1)OCO3	13.7% (inactive)
CC(=O)c1ccccc1NC(=O)C(C)(c1ccccc1)c1ccccc1	94.3% (inactive)
CCCCCc1nc2c(c3c1CCCC3)CCCC2	-15.2% (active)
CCNC(=O)Oc1ccc(/C(=C(\C)c2ccccc2)c2ccc(OCCCN(C)C)cc2)cc1	53.2% (inactive)
CC(Cc1ccco1)C(=O)NC(N)=O (centres undefined)	87.5% (inactive)
CC(=O)CC(c1cccs1)c1c(-c2ccccc2)[nH]c2ccccc12 (centres undefined)	99.8% (inactive)
CCOC(=O)C1=C(C)NC(SCc2nnc(-c3ccc(Cl)cc3)o2)=NC1c1ccc(Cl)cc1Cl (centres undefined)	-6.39% (active)
